Out of some 52,000 compounds screened, about 4,300 (8.3%) were called active. Only a selection was taken, and actives are over-represented in it overall. Unmarked numbers belong to inactive results. Rule as the data show it: active = survival mostly below about 52% (no sharp cut-off); inactive = mostly above about 56%.
These molecules were tested on DeltatarO mutant (assay: growth inhibition of S. aureus wild type versus tarO mutant, primary screen, teichoic acid synthesis inhibitors, RN4220, OD600 (AID 463173)). Conditions: OD600, 18 h, stronger effect = lower value, screened at 18.75 µg/mL (by protocol).
Work on `Cc1ccc(NC(=O)CCCn2nc(C)c3c(C)n(-c4ccccc4)nc3c2=O)c(Cl)c1` yielded a survival of 89%. In the case of `CCOc1ccccc1CNC(=O)CCCN1C(=O)COc2ccc(C)cc21`, the survival is reported as 93%. In the case of `CCc1nn(CC(=O)NCc2ccc(C)cc2)c(=O)c2cc3occc3n12`, the survival is reported as 105%. In the case of `O=C(COc1cccc(Cl)c1)N1CCC(c2nc3ccccc3s2)CC1`, the survival is reported as 44% (active). In the case of `CCOC(=O)CN(Cc1ccccc1)C(C(=O)NC1CCCCC1)c1ccc(OC)cc1` (stereo not drawn), the survival is reported as 20% (active). `CCC(=O)C1C(=O)CC(C)(C)CC1=O` gave a survival of 103%. Molecule `CNCCCc1cc(C)ccc1O` has a survival of 59%. With `CC(=O)N1CCc2c(sc(NC(=O)CSc3ccccc3)c2-c2nc3ccccc3s2)C1` the survival was 109%. In the case of `CCCCN(CC)C(=O)CSc1c2c(nc3ccc(Cl)cc13)CCCC2`, the survival is reported as -2% (active). `CN(c1ccc(C(=O)NCc2cccnc2)cc1)S(C)(=O)=O` showed a survival of 73%. Work on `COc1ccc(-c2nc3n(n2)C(c2ccc(OC)cc2)C(C(=O)Nc2cccnc2)=C(C)N3)cc1` (stereo not drawn) yielded a survival of 89%. `CCCNC(=O)C1CCC(Cn2c(=O)c3sccc3n(CC(=O)N3CCC(C)CC3)c2=O)CC1` (stereo not drawn) was tested, and the survival was 73%. For `CC(C)(C)OC(=O)N1CCC(c2c(C(=O)NC3CCCCC3)cnn2-c2cccc(F)c2)CC1`, the survival was 128%. For `O=C(O)CCc1ccc(-c2ccc(Cl)cc2)n1-c1cccc(C(F)(F)F)c1`, the survival was 23% (active). Work on `Cc1ccc(OCCCC(=O)Nc2ccc3c(c2)OCO3)cc1` yielded a survival of 100%. With `Cc1[nH]c(=O)[nH]c(=O)c1NC(=O)c1ccccc1` the survival was 88%. `Cc1ccc(CNC(=O)C2CCCN(S(=O)(=O)c3cn(C)cn3)C2)cc1` (stereo not drawn) was tested, and the survival was 94%. `CCOc1ccccc1CNC(=O)C1CCN(c2nnc(C)c3c(C)n(-c4ccc(C)cc4)nc23)CC1` was tested, and the survival was 68%. With `CCCN(C(=O)c1cc2c(=O)[nH]c3ccc(C)cc3c2s1)c1ccc(CC)cc1` the survival was 64%. `Cc1cc(Cl)ccc1NC(=O)CCn1nc(C)c2c(C)n(-c3ccccc3)nc2c1=O` gave a survival of 72%. Work on `O=C(CN1C(=O)COc2ccc(S(=O)(=O)N3CCCC3)cc21)N1CCN(c2cccc(C(F)(F)F)c2)CC1` yielded a survival of 79%. With `CCOC(=O)c1cc2c(=O)n3ccccc3nc2n(Cc2ccco2)c1=NC(=O)c1ccc(OC)cc1` the survival was 34% (active). For `CCOC(=O)CSc1nc2ccccc2c(=O)n1-c1cccc(C)c1`, the survival was 31% (active). `COc1ccc(C2=C(N3CCN(c4cc(Cl)ccc4C)CC3)c3ccccc3C2=O)cc1` was tested, and the survival was 95%. Work on `CCOc1ccc2nc(NC(=O)c3nc(SC)ncc3Cl)sc2c1` yielded a survival of 95%. Work on `COc1ccc(NC(=O)CN(C)S(=O)(=O)c2ccc3nc(C)sc3c2)cc1Cl` yielded a survival of 82%. Work on `CCn1c(CN2CCC(C)CC2)nc2cc(NC(=O)c3ccc([N+](=O)[O-])cc3)ccc21` yielded a survival of 86%. In the case of `CCCc1nc2ccccc2n1CC(O)COc1ccc(C(=O)OC)cc1` (stereo not drawn), the survival is reported as 64%. In the case of `COc1ccccc1C(=O)Nc1ccc(OCc2cc(=O)n3ccc(C)cc3n2)cc1`, the survival is reported as 89%. `CCc1ccc(C(=O)c2cn(CC(=O)Nc3ccc(C)c(C)c3)c3ccccc3c2=O)cc1` showed a survival of 108%. For `O=C(NCc1ccccc1Cl)C1CCN(C(=O)N2CCOc3ccccc32)CC1`, the survival was 83%. `COc1ccc(CCNC(=O)CCc2c(C)nc3c(c(C)nn3-c3ccccc3)c2C)c(OC)c1` was tested, and the survival was 53% (active). With `CCCCNC(=O)CN1CCN(c2ncc(NC(=O)c3ccc(Cl)cc3)cc2C(=O)O)CC1` the survival was 94%. For `CCOc1ccccc1N(C)C(=O)NCc1noc2ccccc12`, the survival was 108%. With `Cc1ccc(C2c3[nH]c4ccccc4c3CCN2C(=O)CSc2ccccc2)cc1` (stereo not drawn) the survival was 69%. `COc1ccc(-n2c(/C=C/c3cccc4ccccc34)nc3ccccc3c2=O)cc1Cl` gave a survival of 78%. `Oc1cccc(-c2nc3ncccn3c2Nc2cccc(C(F)(F)F)c2)c1` showed a survival of 62%. With `CC1CCc2nc(NC(=O)Cc3ccc(Cl)cc3)sc2C1` (stereo not drawn) the survival was 46% (active). In the case of `CCS(=O)(=O)NCC(c1ccco1)N1CCN(c2ccc(OC)cc2)CC1` (stereo not drawn), the survival is reported as 91%. Molecule `CCc1cccc(NC(=O)c2ccc(CN3C(=O)C(C)=C(c4ccc(OC)cc4)S3(=O)=O)cc2)c1` has a survival of 71%. In the case of `Cc1cccc(COc2ccc(-c3cc(C(F)(F)F)n4nc(C)cc4n3)cc2)c1`, the survival is reported as 9% (active). With `CCc1nc(-c2cc(S(=O)(=O)N3CCN(c4ccccc4OC)CC3)ccc2OC)no1` the survival was 42% (active). `CCN(CC)S(=O)(=O)c1ccc2c(c1)c(=O)c(C(=O)N1CCN(c3cccc(C)c3)C(C)C1)cn2C` (stereo not drawn) was tested, and the survival was 78%. With `COc1ccc(-n2c(=O)c3ccccc3n(CC(=O)NCCc3ccccc3)c2=O)c(OC)c1` the survival was 74%. Molecule `O=C(Nc1nnc(S(=O)(=O)N2CCCC2)s1)c1ccccc1Cl` has a survival of 117%. `CCOc1ccc(-c2nonc2NC(=O)c2ccco2)cc1` was tested, and the survival was 79%. With `Cc1ccc(C(=O)CCCn2nnc(-c3ccncc3)n2)cc1C` the survival was 100%. With `CCOC(=O)CC(NC(=O)c1cc2cc(OC)ccc2oc1=O)c1ccc(OC)cc1` (stereo not drawn) the survival was 74%. With `CCOc1ccc(NC(=O)CN(c2ccccc2OCC)S(=O)(=O)c2ccccc2)cc1` the survival was 48%. Work on `COc1ccc(OCc2nnc(SCC(=O)N(C3CCCCC3)C3CCCCC3)o2)cc1` yielded a survival of 72%. For `COc1cc(NC(=O)c2cc(-c3ccc4c(c3)OCO4)on2)cc(OC)c1OC`, the survival was 115%. Work on `COc1ccc(CC(=O)NCc2ccc3c(c2)CCN3C(=O)c2ccc(Cl)cc2)cc1OC` yielded a survival of 86%. `COc1ccc(-c2nc3ccccc3o2)cc1NC(=O)C(C)(C)Oc1ccc(Br)cc1` was tested, and the survival was 4% (active). Molecule `CCCCCOc1ccc(C(=O)CCN2CCOCC2)cc1` has a survival of 90%. `Cc1ccc2nc(-c3ccc(C)o3)c(Nc3ccc4c(c3)OCCO4)n2c1` gave a survival of 72%. `CC12CN3CC(C)(CN(C1)C3(C)CSc1c[nH]c3ccccc13)C2=O` (stereo not drawn) showed a survival of 76%. `CCCn1c2ccccc2c2cnn(CC(=O)NCCc3ccc(OCC)c(OCC)c3)c(=O)c21` gave a survival of 92%. `O=C(Cn1ncc2c3ccccc3n(Cc3cccc(Cl)c3)c2c1=O)NCc1cccs1` gave a survival of 99%. `Cc1nc2sccn2c(=O)c1S(=O)(=O)Nc1ccc(N2CCOCC2)cc1` was tested, and the survival was 62%. Molecule `COc1ccc(-n2c(C)nc3c(cnn3-c3ccc(C)c(C)c3)c2=O)cc1Cl` has a survival of 118%. Molecule `Cc1cc(C)c2c(n1)SCC(=O)N2CC(=O)Nc1ccc(C)c(C)c1` has a survival of 115%. Work on `COc1ccc(-c2nc(S(=O)(=O)c3ccc(Cl)cc3)c(NCc3ccccc3)o2)cc1` yielded a survival of 136%. `Cc1nc2c(-c3ccccc3)c(C)[nH]n2c(=O)c1Cc1ccc(Br)cc1` was tested, and the survival was 7% (active). Molecule `CCCc1oc2ccc(NS(=O)(=O)c3ccc(OCC)cc3)cc2c1C(=O)OCC` has a survival of 65%. `O=C(Nc1cc(F)ccc1F)C1COc2ccccc2C1` (stereo not drawn) showed a survival of 69%. With `COc1cc(NC(=O)Cn2c(=O)n(CC(=O)NCCc3ccc(OC)c(OC)c3)c(=O)c3sccc32)cc(OC)c1` the survival was 49% (active). `CCOC(=O)c1ccc(NC2=CC(c3ccc(O)c(OCC)c3)N(c3ccc(C(=O)OCC)cc3)C2=O)cc1` (stereo not drawn) gave a survival of 59%. For `O=C(CSc1nc(-c2cccc(F)c2)[nH]c1-c1ccccc1)Nc1ccc2c(c1)OCO2`, the survival was 32% (active). Work on `O=C(NC1CCCCC1)c1ccc(S(=O)(=O)N2CCCC2)cc1` yielded a survival of 79%. In the case of `Cn1c(=O)c2c(nc(NCc3ccccc3)n2Cc2ccccc2)n(C)c1=O`, the survival is reported as 38% (active). `CC1=C(c2ccc(C)cc2)S(=O)(=O)NC1=NCCCN1CCN(c2ccc(F)cc2)CC1` showed a survival of 69%. `Cc1ccc(CN(Cc2cccn2-c2nnc(N3CCCC3=O)s2)C(=O)Nc2cc(C)cc(C)c2)cc1` showed a survival of 123%. `Cc1ccc2ccc(C(Nc3ccccn3)c3ccccc3)c(O)c2n1` (stereo not drawn) was tested, and the survival was 39% (active). For `COc1ccc2oc(=O)c(C(=O)NCCc3c(C)[nH]c4c(C)cccc34)cc2c1`, the survival was 47% (active). `COc1ccc(NC(=O)Cn2ccn(-c3ccccc3)c(=O)c2=O)cc1` showed a survival of 52%. Molecule `CCn1cc2nc(SCc3cccc(C(F)(F)F)c3)n(Cc3ccc(Cl)cc3)c(=O)c2n1` has a survival of 124%. For `CCCCC1CCC(C(=O)N2CC(=O)Nc3ccc(C)cc3C2c2ccc(F)cc2)CC1` (stereo not drawn), the survival was 126%. With `CCc1ccc(NC(=O)c2ccc(Cn3nc(N4CCN(c5ccccc5)CC4)ccc3=O)o2)cc1` the survival was 83%. In the case of `COc1ccc(/C=C/C(=O)Nc2nc3n(n2)C(c2ccccc2)C=C(c2ccc(Cl)cc2)N3)cc1` (stereo not drawn), the survival is reported as 77%. `Cc1ccc(-n2ncc3c(NC4CCCCC4)ncnc32)cc1` showed a survival of 88%. Molecule `C#CCN1CCOCC1` has a survival of 99%. With `COc1ccc(C2C=C(c3ccc(F)cc3)Nc3nc(-c4ccc(Cl)cc4)nn32)cc1` (stereo not drawn) the survival was 104%. In the case of `O=C(Nc1nc2n(n1)C(c1ccc(Cl)cc1)C=C(c1ccccc1)N2)c1ccco1` (stereo not drawn), the survival is reported as 35% (active). For `CN(C)C(=O)c1ccc(NC(=O)Cn2nc(-c3ccccc3)c3ccccc3c2=O)cc1`, the survival was 39% (active). `COc1ccc(C(=O)O)cc1Nc1nc2ccc(C)cc2n2cnnc12` gave a survival of 117%. In the case of `CC(C)C(=O)Nc1nnc(S(=O)(=O)N2CCc3ccccc32)s1`, the survival is reported as 78%. In the case of `COc1ccc(N2CCN(c3csc4ccccc4c3=O)CC2)cc1`, the survival is reported as 81%. For `CCc1ccc(-c2cn3c(n2)sc2cc(C(=O)NCCC4=CCCCC4)ccc23)cc1`, the survival was 70%. In the case of `COc1cccc(NC(=O)c2nn(-c3ccc(C)cc3)c(=O)n(C)c2=O)c1`, the survival is reported as 124%. Work on `COc1ccc2c(c1)CCc1c(C(=O)Nc3c(C)nn(Cc4ccc(Cl)cc4)c3C)noc1-2` yielded a survival of 107%. In the case of `COC(=O)c1ccccc1NC(=S)N(Cc1ccco1)Cc1cc2cc(C)ccc2[nH]c1=O`, the survival is reported as 94%. Molecule `CCN(CC)CCCNC(=O)CCc1c(C)nc2c(c1C)c(=O)n(C)c(=O)n2C` has a survival of 96%. In the case of `Cc1ccc2oc(-c3ccc(Cl)cc3)c(O)c(=O)c2c1`, the survival is reported as 72%.
